Compound activity from PubChem BioAssay.
Pf growth 48h – P. falciparum growth inhibition at 48 hours (one generation) | P. falciparum luciferase growth in erythrocytes, 48 h | Potency, µM (series often up to 28.7 µM), without a hit: at the top dose activity change, negative = inhibition, hits mostly inhibitors | hit rate 5.9% among 310,000; also: potency is read from the fitted curve at half-maximal effect; % is scaled to controls: 0 for no effect and ±100 for the full control effect
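Growth was read as firefly luciferase luminescence after a 48 h, 37 C, 5% CO2 exposure of compounds to reporter-bearing P. falciparum cultures (0.1% parasitemia, 2% hematocrit final) in Albumax-supplemented RPMI 1640.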
Pf growth 96h – inhibits malaria parasite growth, 96 h; Potency, µM (series often up to 28.7 µM), for inactives: top-dose activity change, negative = inhibition, most hits filed as inhibitors; AID 504834; hit rate 6.9% among 320,000; P. falciparum luciferase reporter growth, 96 h; also: potency is read from the fitted curve at half-maximal effect; % is scaled to controls: 0 for no effect and ±100 for the full control effect
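Cell-based qHTS: luciferase-tagged P. falciparum in erythrocytes (2% hematocrit, 0.05% parasitemia final) incubated with compounds for 96 hours, 37 C, 5% CO2; luciferase detection reagent then added and luminescence measured.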
CHX counter – counter-screen for Shiga toxin inhibitors: cycloheximide protein synthesis inhibition; cell reporter, cycloheximide protein synthesis inhibition counterscreen; max response, %; hit rate 12% among 300,000; AID 2314; in the data active = max response mostly above about 13%, no sharp cut-off; inactive = mostly below about 14%; also: read at 38.3 µM for the half of the compounds with a filed dose; 0% is about no effect
Shiga inhibitor – Shiga toxin inhibition; Vero cells, Shiga toxin protein synthesis inhibition reporter; hit rate 9.2% among 290,000; AID 2315; inhibition, % at 38.7 µM; in the data active = inhibition mostly above about 28%, no sharp cut-off; inactive = mostly below about 43%; also: 0% is about no effect
Giardia FBPA inh – blocks Giardia fructose-bisphosphate aldolase activity. A8B2U2. purified Giardia FBPA. Potency, µM (doses to about 59.6 µM), inactives show at the highest dose activity, negative = inhibition, hits mostly inhibitors. hit rate 0.71% among 290,000; also: potency is read from the fitted curve at half-maximal effect; % is scaled to controls: 0 for no effect and ±100 for the full control effect; nearly all actives have a fitted effect of over 55% in size
Target sequence (A8B2U2 whole entry, looked up): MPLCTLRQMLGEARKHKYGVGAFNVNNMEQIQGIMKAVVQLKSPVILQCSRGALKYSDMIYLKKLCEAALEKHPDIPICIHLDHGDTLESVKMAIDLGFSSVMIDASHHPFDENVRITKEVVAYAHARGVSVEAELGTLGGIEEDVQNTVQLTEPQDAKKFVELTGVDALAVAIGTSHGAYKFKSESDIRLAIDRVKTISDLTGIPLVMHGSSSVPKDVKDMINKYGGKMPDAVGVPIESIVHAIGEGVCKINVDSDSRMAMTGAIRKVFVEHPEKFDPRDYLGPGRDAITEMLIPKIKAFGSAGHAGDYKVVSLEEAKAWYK
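40 nM FBPA preincubated 10 min at RT with compound (up to 57.5 uM final), then substrate plus GAPDH/TPI/NAD/arsenate coupling and diaphorase/resazurin added. Fluorescence read after 20 min at RT, 525/598 nm.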
NS1 function inh – inhibitors of influenza NS1 protein function. Potency, µM (top dose mostly 46.1 µM), for inactives: at the top dose activity, positive = more growth. hit rate 0.4% among 270,000. AID 2326; calls by dose curve; also: potency is read from the fitted curve at half-maximal effect; actives are rising curves; nearly all actives have a fitted effect of over 50% in size
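Read-out: OD600 growth recovery of NS1-expressing budding yeast. Cells grown overnight at 30C in -URA glucose medium, washed, resuspended and diluted 1:100 in 2% galactose assay medium, pH 6.0. Same strain lacking NS1 served as positive control.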
* hit, by the source's call; ? = inconclusive; . = no result given; [ ] = another dose, or the depositor's remark. Only some compounds are listed: those with a hit (about 21% of all), similar ones and a draw of the others. Unless noted, calls follow the shape of the dose curve; as a rule, active = well fitted curve in the direction sought with a large enough effect; inconclusive = small, poorly fitted or top-dose-only effect, or another doubt; inactive = no such curve, though single readings can be large; an effect the other way counts as inactive or inconclusive.

SMILES	Pf growth 48h	Pf growth 96h	CHX counter	Shiga inhibitor	Giardia FBPA inh	NS1 function inh
COCC(=O)N1CCC2(CC1)CN(C(=O)Nc1ccc(OC)cc1)C2	.	.	.	.	3.0%	.
Cc1noc(C)c1-c1ccc2ncnc(NCc3cccc(Cl)c3)c2c1	.	.	6.6	8.8	-3.5%	.
O=C(Nc1ccn(Cc2ccc(Cl)cc2)n1)c1ccc2c(c1)OCO2	4.0%	.	21.9	50.1*	6.1%	-131.3%
O=C(Nc1cccc(Br)c1)c1ccn[nH]1	78.3%	0.657µM*	45.4*	34.6*	4.9%	-173.1%
COc1ccc2[nH]c(C)c(-c3csc(N)n3)c2c1	0.0%	-17.9%	-2.7	1.0	-29.7%	?
COc1cc(CN2CCC(Cc3ccccc3)CC2)cc(OC)c1OC	?	9.28µM*	-1.5	-8.0	-15.4%	3.1%
CSc1ccccc1C(=O)Nc1cc(C)ccc1C	-3.6%	?	-2.4	-11.1	-1.8%	0.0%
Cc1ccccc1Cn1c(C)nc2ccc([N+](=O)[O-])cc2c1=O	-8.6%	?	-2.8	-16.3	7.6%	-15.6%
Oc1ccc(Cl)cc1C=Nc1ccccc1Br	12.5%	-0.1%	9.4	-9.7	-2.3%	-5.5%
COc1cccc(/C(C#N)=C/c2c(-c3ccc(Cl)cc3)nc3c(C)cccn23)c1	1.31µM*	?	-0.8	5.0	-1.9%	-3.7%
Cc1ccc(CCNC(=O)c2nnc(CS(=O)(=O)c3ccccc3)o2)cc1	?	44.6%	-3.1	-2.7	-6.3%	0.2%
CN1CCN(C(=O)CCc2nnc3ccc(N4CCC5(CC4)OCCO5)nn23)CC1	-2.2%	5.0%	11.9	12.9	.	1.8%
COC(=O)c1cc(OC)c(OC)cc1NC(=O)c1cccc(C)c1	?	-17.5%	-1.1	-7.5	4.8%	0.7%
CCOC(=O)c1[nH]c(C)c(CN(CCc2ccccc2)C(=O)CCC(=O)O)c1C	-35.4%	4.15µM*	-1.8	-16.6	6.8%	15.6%
CCCCn1c(N)c(N(CCOC)C(=O)c2cc(-c3ccc(C)cc3)nc3ccccc23)c(=O)[nH]c1=O	?	11.7µM*	.	.	.	.
O=C(CCc1ccncc1)NC1CCCc2c1cnn2-c1cc(F)cc(F)c1 (configuration not stated)	18.9%	?	-8.1	-5.7	.	18.3%
Cc1csc(NC(=O)C(C)N2C(=O)c3ccccc3S2(=O)=O)n1 (configuration not stated)	-4.1%	22.5%	-1.9	-1.3	.	-1.6%
c1cn2cc(CN3CCOCC3)nc2s1	-4.2%	?	-6.1	-17.1	-4.7%	2.5%
CC(C)Cn1c(N)c(C(=O)CSc2ncccn2)c(=O)n(C)c1=O	20.9%	2.0%	.	.	.	.
COC(=O)c1c(CSc2cccc(C)c2)noc1C(=O)NCc1ccco1	2.62µM*	48.1%	21.5*	23.3	9.9%	-8.1%
Cc1ccc(CNc2nc(C)cs2)cc1	160.5%	41.0%	40.3*	74.7*	3.0%	-9.0%
Cc1ccc(NC(=O)c2ccc([N+](=O)[O-])cc2Cl)nc1	234.4%	341.5%	75.5*	125.2*	-3.4%	14.9%
CC1CC(C)CN(CC(O)COCc2ccccc2)C1 (configuration not stated)	-5.5%	-20.3%	-4.8	1.2	-14.8%	-12.9%
C/C(=N\Nc1nccnc1Cl)c1ccc(Br)cc1	15.6%	-10.2%	29.7*	77.6*	?	7.0%
Cc1cccc(NC(=O)Cn2cnc3c(oc4ccccc43)c2=O)c1	6.0%	?	1.0	-7.8	1.5%	.
SMILES	Pf growth 48h	Pf growth 96h	CHX counter	Shiga inhibitor	Giardia FBPA inh	NS1 function inh
O=C(NCCCN1CCCC1=O)c1ccc(OCc2ccccc2)cc1	.	1.3%	28.0*	44.7	1.2%	0.6%
CCOc1ccc(NC(=O)C/C(C)=N/NC(=O)c2cnccn2)cc1	0.7%	-7.4%	22.4*	31.5*	.	20.1%
COc1cc(/C=C(\NC(=O)c2ccccc2)C(=O)Nc2nccs2)ccc1OC(C)=O	-0.2%[0.00184 µM]	3.5%	7.0	3.9	7.2%	2.6%
O=C(Nc1ccc(CN2CCOCC2)cc1)c1cccs1	115.3%	0.0%	27.1*	63.8*	0.4%	-2.5%
CCCOc1ccc(CNC(=O)Cc2cccs2)cc1	71.0%	?	45.8*	108.1*	12.0%	-32.2%
O=C(N/N=C/c1cccc(Oc2ccccc2)c1)c1cccc(O)c1	1.5%	?	34.8*	57.8*	-0.4%	0.0%
